# Test results from PubChem BioAssay (NCATS).
# Results filed as inconclusive are left out. A call without a number means that no potency is given here. Active and inactive are the calls of the source. Calls come from the whole dose curve; as a rule, active = well fitted inhibition curve with a large enough effect; inconclusive = small, poorly fitted or top-dose-only effect; inactive = flat fitted curve, though single readings scatter.
# System: MKL-2
# Test: qHTS assay to identify novel small-molecules to repurpose for Merkel cell carcinoma treatment (AID 1296009); note: nearly all actives have a fitted effect of over 60% in size
# Conditions: MCC and control cell lines, CellTiter-Glo viability, 72 h; series mostly up to 46 µM
# Outline: (§1)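 Cells exposed to NPC (8-point) and MIPE (11-point) compound dilutions for 72 hr at 37 degree celsius; viability read by CellTiter-Glo luminescence, normalized to no-cell and DMSO in-plate controls.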
row,Structure (SMILES),Potency
1,Cc1ccc(-c2ccccc2C#N)cc1,inactive
2,COC(=O)/C=C(/C)N,inactive
3,CN1N=C(C(N)=O)CCC1=O,inactive
4,CC(NC(CCc1ccccc1)C(=O)O)C(=O)N1C(=O)N(C)CC1C(=O)O (configuration not stated),inactive
5,CN(C)CCN1CCN(c2cccc(Cl)c2)C1=O,inactive
6,Cc1cc(O)c(C)c(C)c1O,inactive
7,COC(=O)c1cc(Cl)ccc1OC,inactive
8,COc1ccc(CCC(C)=O)cc1,inactive
9,CCCC(=O)Nc1ccc(O)c(C(C)=O)c1,inactive
10,Cc1ccc(C(C)OC(=O)C2(C)CCC(C(=O)O)C2(C)C)cc1 (configuration not stated),inactive
11,O=C(C1CCCCC1)N1CC(=O)N2CCCc3ccccc3C2C1 (configuration not stated),inactive
12,O=C(O)/C=C(\CC(=O)O)C(=O)O,inactive
13,CC(C)(C)C(=O)OCOC(=O)C1N2C(=O)CC2S(=O)(=O)C1(C)C (configuration not stated),inactive
14,Cc1c(N)cccc1C(F)(F)F,inactive
15,CC(CC(C#N)(c1ccccc1)C(C)C)N(C)C (configuration not stated),inactive
16,CC(C)(C)c1nnc(NS(=O)(=O)c2ccccc2)s1,inactive

row,Structure (SMILES),Potency
1,Oc1ccccc1-c1nnco1,inactive
2,NS(=O)(=O)c1ccc(N2CCCCS2(=O)=O)cc1,inactive
3,Cc1ccc2ccc(Cl)cc2n1,inactive
4,Cc1cccc(C)c1NC(=O)c1cc(S(N)(=O)=O)c(Cl)cc1O,inactive
5,CC(=O)OCC(=O)[C@@]1(O)[C@H](OC(C)=O)C[C@H]2[C@@H]3CCC4=CC(=O)C=C[C@]4(C)[C@@]3(F)[C@@H](O)C[C@@]21C,inactive
6,CCN(CC)C(=O)C1CN2CCc3cc(OC)c(OC)cc3C2CC1OC(C)=O (configuration not stated),inactive
7,COC(=O)CCCCC(CCSS/C(CCO)=C(\C)N(C=O)Cc1cnc(C)nc1N)SC(C)=O (configuration not stated),inactive
8,COc1ccc(/C(C)=C/C(=O)O)c(OC)c1,inactive
9,OC1(c2ccc(Cl)cc2)CCNCC1,inactive
10,Cc1oc(-c2ccccc2)nc1CCC(=O)c1ccc(CC2SC(=O)NC2=O)cc1 (configuration not stated),inactive
11,CCN(CC)CC(=O)Oc1ccc(NC(C)=O)cc1,inactive
12,CCCCCC[C@@H](CCC)C(=O)O,inactive
13,CC(=O)c1ccc(O)c(C(N)=O)c1,inactive
14,COC(=O)/C=C\C(=O)OC,inactive
15,COc1cc(OC)nc(O[C@H](C(=O)O)C(OC)(c2ccccc2)c2ccccc2)n1,inactive
16,C[C@H]1C[C@@H]2[C@H]([C@@H](O)C[C@@]3(C)[C@H]2CC[C@]3(O)C(=O)CO)[C@@]2(C)C=CC(=O)C=C12,inactive

# System: NIH3T3
# Test: as above
# Conditions: MCC and control cell lines, CellTiter-Glo viability, 72 h; at 44.8 µM (top of the series) unless noted
# Outline: as §1
row,Structure (SMILES),outcome
1,COC(=O)/C=C(/C)N,inactive
2,CN1N=C(C(N)=O)CCC1=O,inactive
3,CN(C)CCN1CCN(c2cccc(Cl)c2)C1=O,inactive
4,Cc1cc(O)c(C)c(C)c1O,inactive
5,COC(=O)c1cc(Cl)ccc1OC,inactive
6,COc1ccc(CCC(C)=O)cc1,inactive
7,Cc1ccc(C(C)OC(=O)C2(C)CCC(C(=O)O)C2(C)C)cc1 (configuration not stated),inactive
8,O=C(C1CCCCC1)N1CC(=O)N2CCCc3ccccc3C2C1 (configuration not stated),inactive
9,O=C(O)/C=C(\CC(=O)O)C(=O)O,inactive
10,CC(CC(C#N)(c1ccccc1)C(C)C)N(C)C (configuration not stated),inactive
11,NS(=O)(=O)c1ccc(N2CCCCS2(=O)=O)cc1,inactive
12,CC(=O)OCC(=O)[C@@]1(O)[C@H](OC(C)=O)C[C@H]2[C@@H]3CCC4=CC(=O)C=C[C@]4(C)[C@@]3(F)[C@@H](O)C[C@@]21C,inactive
13,COC(=O)CCCCC(CCSS/C(CCO)=C(\C)N(C=O)Cc1cnc(C)nc1N)SC(C)=O (configuration not stated),inactive
14,COc1ccc(/C(C)=C/C(=O)O)c(OC)c1,inactive
15,CCN(CC)CC(=O)Oc1ccc(NC(C)=O)cc1,inactive
16,CCCCCC[C@@H](CCC)C(=O)O,inactive
17,CC(=O)c1ccc(O)c(C(N)=O)c1,inactive
18,COC(=O)/C=C\C(=O)OC,inactive
19,COc1cc(OC)nc(O[C@H](C(=O)O)C(OC)(c2ccccc2)c2ccccc2)n1,inactive

# System: UISO
# Test: as above
# Conditions: MCC and control cell lines, CellTiter-Glo viability, 72 h; series mostly up to 46 µM
# Outline: as §1
row,Structure (SMILES),Potency
1,Cc1ccc(-c2ccccc2C#N)cc1,inactive
2,COC(=O)/C=C(/C)N,inactive
3,CN1N=C(C(N)=O)CCC1=O,inactive
4,CC(NC(CCc1ccccc1)C(=O)O)C(=O)N1C(=O)N(C)CC1C(=O)O (configuration not stated),inactive
5,CN(C)CCN1CCN(c2cccc(Cl)c2)C1=O,inactive
6,COC(=O)c1cc(Cl)ccc1OC,inactive
7,COc1ccc(CCC(C)=O)cc1,inactive
8,CCCC(=O)Nc1ccc(O)c(C(C)=O)c1,inactive
9,Cc1ccc(C(C)OC(=O)C2(C)CCC(C(=O)O)C2(C)C)cc1 (configuration not stated),inactive
10,O=C(C1CCCCC1)N1CC(=O)N2CCCc3ccccc3C2C1 (configuration not stated),inactive
11,O=C(O)/C=C(\CC(=O)O)C(=O)O,inactive
12,CC(C)(C)C(=O)OCOC(=O)C1N2C(=O)CC2S(=O)(=O)C1(C)C (configuration not stated),inactive
13,Cc1c(N)cccc1C(F)(F)F,inactive
14,CC(CC(C#N)(c1ccccc1)C(C)C)N(C)C (configuration not stated),inactive
15,CC(C)(C)c1nnc(NS(=O)(=O)c2ccccc2)s1,inactive
16,Oc1ccccc1-c1nnco1,inactive

row,Structure (SMILES),Potency
1,NS(=O)(=O)c1ccc(N2CCCCS2(=O)=O)cc1,inactive
2,Cc1ccc2ccc(Cl)cc2n1,inactive
3,Cc1cccc(C)c1NC(=O)c1cc(S(N)(=O)=O)c(Cl)cc1O,inactive
4,CC(=O)OCC(=O)[C@@]1(O)[C@H](OC(C)=O)C[C@H]2[C@@H]3CCC4=CC(=O)C=C[C@]4(C)[C@@]3(F)[C@@H](O)C[C@@]21C,inactive
5,CCN(CC)C(=O)C1CN2CCc3cc(OC)c(OC)cc3C2CC1OC(C)=O (configuration not stated),inactive
6,COC(=O)CCCCC(CCSS/C(CCO)=C(\C)N(C=O)Cc1cnc(C)nc1N)SC(C)=O (configuration not stated),inactive
7,COc1ccc(/C(C)=C/C(=O)O)c(OC)c1,inactive
8,OC1(c2ccc(Cl)cc2)CCNCC1,inactive
9,Cc1oc(-c2ccccc2)nc1CCC(=O)c1ccc(CC2SC(=O)NC2=O)cc1 (configuration not stated),inactive
10,CCN(CC)CC(=O)Oc1ccc(NC(C)=O)cc1,inactive
11,CCCCCC[C@@H](CCC)C(=O)O,inactive
12,CC(=O)c1ccc(O)c(C(N)=O)c1,inactive
13,COC(=O)/C=C\C(=O)OC,inactive
14,COc1cc(OC)nc(O[C@H](C(=O)O)C(OC)(c2ccccc2)c2ccccc2)n1,inactive
15,C[C@H]1C[C@@H]2[C@H]([C@@H](O)C[C@@]3(C)[C@H]2CC[C@]3(O)C(=O)CO)[C@@]2(C)C=CC(=O)C=C12,inactive
